Test results reported in the supplement of paper PMC12636033.
± gives the standard deviation of the averaged measurements. In all, about 33,000 sequences were measured (“E-score (rank enrichment, -0.5 to 0.5)”: median about -0.0028, highest 2% from about 0.23 on). The list comes from a sample in which the highest values are over-represented; it also holds similar and randomly drawn sequences.

system: 2Sb-muMax20 (muMax20 with two 1,3-bis(methyl)benzene Cys staples, A13C/A17C and Q88C/A92C, C-terminal Lys); experiment: PBM 8-mer E-score (E-score (rank enrichment, -0.5 to 0.5)); higher = stronger preferential binding
Method: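 Protein binding microarray (universal PBM chip covering all 10-mers in fixed probe flanks) with chemically synthesized human Max(13-93) bHLH-LZ analogs (not full-length Max) bearing noncanonical residues (hArg, Tha, Aib, Nle at 65) and aromatic Cys staples. Read-out per 8-mer (and its reverse complement): E-score (rank-based enrichment, -0.5 to 0.5) and Z-score of median probe intensity.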

Sequence	PBM 8-mer E-score
CTCTCCAG	-0.198 ± 0.013
GGACTCAA	-0.0969 ± 0.07
ATATATAA	0.221 ± 0.099
AGAAACAT	0.0919 ± 0.038
CGTGCATA	0.165 ± 0.016
CGCCACAC	-0.107 ± 0.0099
ACGCAACC	-0.0577 ± 0.0052
TACTATAA	0.239 ± 0.017
AACCCTCT	-0.0379 ± 0.0099
CGGGGGAA	-0.121 ± 0.028
AAATAACG	0.273 ± 0.017
AAATCGAC	0.0123 ± 0.035
AGATGCGC	0.0628 ± 0.014
CACCCCAG	0.262 ± 0.015
AACATGTA	0.258 ± 0.027
ACCTCTGA	-0.0896 ± 0.0083
AATACAAA	0.293 ± 0.0033
CACTTAAG	0.0265 ± 0.011
AGGGAAAC	0.00477 ± 0.00053
AATTGAAA	0.272 ± 0.014
GGACCAGA	-0.2186 ± 0.0017
AAAATCAG	-0.00194 ± 0.044
TAATTGCA	0.178 ± 0.022
ACGTGTTG	0.258 ± 0.013
CTTCCCGC	0.0401 ± 0.037

Sequence	PBM 8-mer E-score
AGATAACC	0.0753 ± 0.022
AACATCGA	0.0919 ± 0.039
CCGATGCC	-0.029 ± 0.062
ATTTTTAC	0.127 ± 0.05
CCCTCCCC	0.157 ± 0.25
AACCCATA	0.229 ± 0.016
AATAGTTC	0.0849 ± 0.052
GCCCCACA	0.156 ± 0.1
CCGTGCAA	-0.0691 ± 0.042
AGCATTAT	0.224 ± 0.0032
ATGACTGC	0.00213 ± 0.035
AAAACCAC	0.121 ± 0.013
AGGGGCAT	0.272 ± 0.028
CCCGCGAG	0.015 ± 0.026
CGTCCGTC	-0.11 ± 0.051
TAAATTCA	0.111 ± 0.075
AACCATTA	0.276 ± 0.005
CCCCCTCC	-0.0384 ± 0.17
GTCGGGCA	-0.103 ± 0.025
GTATTTTA	0.0366 ± 0.0083
TGGTACAA	0.265 ± 0.021
GGCTCAAA	-0.232 ± 0.0071
ATCGTTGG	-0.105 ± 0.092
GCTAGGTA	-0.0432 ± 0.18
GACATCTA	-0.1 ± 0.066

Sequence	PBM 8-mer E-score
GTAGACAC	0.0487 ± 0.053
AAGTATGA	0.139 ± 0.069
AAATATAT	0.313 ± 0.02
ATATCGAT	0.23 ± 0.013
CATATATG	0.305 ± 0.007
CTCCTTGC	-0.0809 ± 0.064
AGTCTGAC	-0.0779 ± 0.015
ATTAATTA	0.263 ± 0.034
AGTGCTGC	-0.166 ± 0.021
CTGCATAC	0.0495 ± 0.019
ATACTTTG	0.18 ± 0.031
AATGGGGA	0.143 ± 0.0043
CGATTGAC	-0.0145 ± 0.035
CATCCCCA	0.141 ± 0.047
CGGTATTA	-0.1001 ± 0.00022
CTCGAGCC	0.0235 ± 0.047
CTTAACAC	0.173 ± 0.015
AGAAATAC	0.0203 ± 0.03
CAGAAAAA	-0.0726 ± 0.05
CACCCATG	-0.0354 ± 0.1
ACTACTGA	-0.123 ± 0.021
GTATTGAA	0.0851 ± 0.057
TATCCCCA	0.282 ± 0.018
CACACCCG	-0.111 ± 0.0078
ACTATTAA	0.176 ± 0.026

Sequence	PBM 8-mer E-score
AACCCGCC	0.123 ± 0.0032
ACCCACGC	0.0613 ± 0.043
GAACCACC	-0.0303 ± 0.047
GTCGCGGA	-0.206 ± 0.07
CCGAGAGG	-0.225 ± 0.049
AATATATC	0.19 ± 0.013
GCCCTGTA	0.032 ± 0.063
AACATACA	0.153 ± 0.061
AAGGCTAC	-0.168 ± 0.021
ACATATGC	0.0308 ± 0.041
ATGAACTC	-0.04627 ± 0.0002
ACATATCG	0.0421 ± 0.053
ACGGACTG	-0.167 ± 0.011
GTGATTAA	0.234 ± 0.019
ACCATAAG	0.0575 ± 0.0016
AAACCGTT	-0.108 ± 0.016
AACTGTGA	-0.0892 ± 0.026
CTAATCCA	0.0132 ± 0.01
CATGATTC	0.0849 ± 0.046
CAATCACA	0.0918 ± 0.051
GGGGCGTA	0.15 ± 0.08
CACCAGAA	-0.00913 ± 0.061
AATATTAC	0.26 ± 0.0093
ATTGTACA	0.241 ± 0.042
ACCCCCAA	-0.148 ± 0.053

Sequence	PBM 8-mer E-score
GTTAAATA	0.23 ± 0.023
ACCCATAT	0.252 ± 0.051
AAATTCCA	0.243 ± 0.0059
ACCCATTA	0.161 ± 0.015
TCCCCCAA	-0.179 ± 0.0084
GAGGGTCA	-0.00483 ± 0.032
AAGAGGCC	-0.129 ± 0.067
CAGATGGG	-0.06 ± 0.043
CATTGGGG	0.255 ± 0.038
ATTAATAG	0.186 ± 0.045
AGAACACG	0.104 ± 0.028
AATTATTG	0.262 ± 0.017
ACGTGGAT	0.207 ± 0.043
TCCCTTCA	0.0279 ± 0.022
AGACCCCA	0.283 ± 0.011
ACGATAGC	0.0621 ± 0.019
AACGTTAC	0.0258 ± 0.019
GATGATTA	-0.00815 ± 0.038
GCAATTGC	0.031 ± 0.021
AACAATGG	0.0925 ± 0.024
CCTACCCC	0.248 ± 0.062
CCTAAACC	0.0137 ± 0.051
CGTGCCCC	0.0242 ± 0.014
AGGTGCAG	-0.176 ± 0.029
CGAACATA	0.233 ± 0.037

Sequence	PBM 8-mer E-score
ACCCACCC	0.417 ± 0.02
GCCGGTTA	-0.0245 ± 0.051
GTACAAAC	0.028 ± 0.04
TCCACCCA	0.0351 ± 0.068
AACACAAG	0.141 ± 0.016
AATTAAGA	0.216 ± 0.038
AACGCGGA	-0.0532 ± 0.04
CATCCCAG	-0.121 ± 0.0081
ATAAAGTA	0.166 ± 0.053
ATAAGACC	0.114 ± 0.078
AATGCGTA	0.192 ± 0.017
GGAATTCC	-0.26 ± 0.055
ATAAGAAA	0.144 ± 0.013
GCTGGCGA	-0.207 ± 0.015
ACAACCAT	0.266 ± 0.01
CAACTTGC	-0.1303 ± 0.0012
CGTATTTA	0.2434 ± 0.0022
ATGTGTAC	0.107 ± 0.014
CATGCATA	0.177 ± 0.0083
CTCGTATC	0.0723 ± 0.026
ACAGCAAA	0.0417 ± 0.047
GCGGCGAC	-0.148 ± 0.0016
ATCTTAAA	0.0723 ± 0.05
ATCGGTGG	-0.0489 ± 0.0043
GATACAAC	0.0906 ± 0.034

Sequence	PBM 8-mer E-score
AATTGCTG	0.0578 ± 0.078
AATATTAG	0.178 ± 0.0068
ACGGTCTC	-0.174 ± 0.083
GAAACAAA	0.301 ± 0.065
ATCCCCTG	0.114 ± 0.01
GGCCGCAC	-0.0381 ± 0.06
AGGGGCTA	0.198 ± 0.055
ATCCCGAG	-0.0644 ± 0.021
GACAGAAA	0.111 ± 0.013
ATAGGAAT	-0.00103 ± 0.048
AACAATTA	0.2791 ± 0.0017
ATGGGGAC	0.108 ± 0.083
CTTAGTAC	0.0932 ± 0.025
AAGTATAC	0.236 ± 0.038
AAACATAG	0.0193 ± 0.016
ACCAGGGT	-0.196 ± 0.08
AGATGAAT	0.17 ± 0.0036
GGGAAGGA	0.0711 ± 0.073
ATTTTATG	0.0605 ± 0.031
AAACGACT	0.24 ± 0.023
CTTAGGCA	-0.203 ± 0.024
ATCACGCC	0.0526 ± 0.033
